In PubChem BioAssay AID602393 (Broad Institute, 2012) one finds reporter increase data, which are given here for 50 molecules.

Molecules are shown by their SMILES. The campaign covered roughly 350,000 compounds. About 7,000 (2%) were called active. For the sample, actives were picked, then their nearest neighbours and some compounds at random. A number with no mark means an inactive call. No stated cut-off is given here; in the data, active means activation above about 40%; inconclusive means no clear call, values can overlap the other calls; inactive means below that.

This assay is described as follows: Bmi1 luciferase reporter increase in mESCs, primary screen, esBAF inhibitor project, mouse ES cells, Bmi1 luciferase knock-in, single point (AID 602393).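 Further: 0% = median of the plate's neutral control wells and 100% = double that signal; a rise in the Bmi1 reporter signal indicates esBAF inhibition.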 The conditions noted are these: 24 h, at 12.5 µM, hits give high values, 100% = twice the neutral-well signal. (In general: Reporter assays use an easily measured gene product as a stand-in for the process of interest.)
As to `Fc1ccccc1-c1cc2cc3c(cc2cn1)OCO3`, the reporter increase is 16.5%.
`O=C(CSc1nc2ccccc2o1)N/N=C/c1ccccc1C(=O)O`: the reporter increase is 28.5%.
The value for `O=C(NC1CCCCC1)c1cc(C2CC2)on1` was -10.1%; that for `COc1cc2ccccc2cc1C(=O)Nc1ccc(S(=O)(=O)Nc2cc(C)on2)cc1` was 5.76%; that for `Cc1ccccc1C(=O)Nc1ccccc1NC(=O)c1ccccc1C` was -2.73%.
The value for `Clc1ccccc1SCc1nc2ccccc2[nH]1` was 53% (active).
Then `CC(=O)N1[C@@H]2Cn3c(ccc(C4=CCCC4)c3=O)[C@H]1[C@@H](C(=O)NC1CCC1)[C@@H]2CO`, with 1.06%; and `COc1cccc(S(=O)(=O)Nc2ccc3c(c2)[C@@H]2C[C@@H](CC(=O)NC4CCCCC4)O[C@H](CO)[C@@H]2O3)c1`, with 9.31%; and `Cc1nonc1C1CCCN1C(=O)c1cc(COc2cccc(C(F)(F)F)c2)on1` (stereo not given), with -1.7%.
`COc1ccc(-n2nc(C(=O)NCC(=O)N3CCC(C(N)=O)CC3)c3ccccc3c2=O)cc1OC`: the reporter increase is -4.41%.
Then `O=C(c1cccnc1)N1C[C@@H]2[C@H](c3ccccc31)[C@@H](CO)N2C(=O)Nc1ccc(F)cc1`, with 1.17%; and `CCn1ccnc1CN(C)C(=O)c1cc(COc2ccc(Cl)cc2OC)on1`, with 1.62%.
Then `Cc1ccc(NC(=O)CN2CCc3ccccc3C2)cc1C`, with 8.63%.
The value for `Cc1ccc(Cc2nc(-c3cccc(C)c3)no2)cc1` was 60.8% (active).
Take `Cc1nn(-c2ccccc2)c2c1C(c1cccc([N+](=O)[O-])c1)N(c1ccccc1)C(=O)N2` (stereo not given): the reporter increase is 10.1%.
With `O=C(c1ccco1)N1CCN(C(=O)c2cc(-c3ccccc3F)no2)CC1`, the reporter increase is 66.3% (active).
Then `COc1ccc(/C=C2/C(=O)N(c3ccccc3)N=C2C)c(OC)c1`, with -1.3%; and `CCc1ccc(/C=C2\SC(N3CCOCC3)=NC2=O)cc1`, with 6.21%.
As to `COCC(=O)Nc1ccc2c(c1)C(=O)N(C)C[C@@H](OC)[C@H](C)CN(C(=O)CC1CC1)[C@H](C)CO2`, the reporter increase was 0.458%.
Then `COc1ccccc1Nc1ncnc2c1oc1ccccc12`, with 75.2% (active); and `CCCNC(=O)Nc1ccc2c(c1)OC[C@@H](C)N(CC1CCCC1)C[C@@H](C)[C@H](OC)CN(C)C2=O`, with 6.43%.
Then `CN(C)CC(=O)Nc1ccc2c(c1)[C@H]1C[C@@H](CC(=O)NCc3ccc(-c4ccccc4)cc3)O[C@H](CO)[C@H]1O2`, with 4.03%; and `COc1ccc(C2=NN(C(=O)CSc3nnnn3C)C(c3ccco3)C2)cc1` (stereo not given), with 18%.
The value for `CN(C)CC(=O)Nc1ccc2c(c1)[C@H]1C[C@@H](CC(=O)NCc3ccccn3)O[C@@H](CO)[C@H]1O2` was -2.09%.
For `O=C(c1cc(-c2ccc(O)cc2)on1)N1CCOCC1`, the reporter increase is -6.48%.
The value for `Cn1c(COc2ccc(Cl)cc2)nc2ccccc2c1=O` was 12.6%; that for `C[C@@H]1CN([C@H](C)CO)S(=O)(=O)c2ccc(-c3cccc(F)c3)cc2O[C@H]1CN(C)S(=O)(=O)c1ccc(F)cc1` was 10%; that for `CCc1ccc(NC(=O)N2CCc3ccccc3C2)cc1` was 60.4% (active).
The value for `COc1ccc(C2=NN(C(=O)CSc3nc(=O)n4ccc(C)cc4n3)C(c3ccc(C)cc3)C2)cc1` (stereo not given) was 9.03%; that for `C[C@H](CO)N1C[C@H](C)[C@@H](CN(C)S(=O)(=O)c2ccc(F)cc2)OCCCC[C@H](C)Oc2ccc(NC(=O)CCCN(C)C)cc2C1=O` was -3.29%; that for `C[C@H]1CN([C@@H](C)CO)C(=O)c2cc(C3=CCCC3)cnc2O[C@H]1CN(C)C(=O)Nc1ccc(F)cc1` was -1.8%.
`CN(C)C(=O)c1cccc(-c2ccc3c(c2)[C@H]2[C@H](CCN2C(=O)Cc2ccccc2)[C@H](CO)N3)c1`: the reporter increase was 11%.
Then `Cc1ccc(NC(=O)Cn2nnc(C(=O)NCc3ccco3)c2N)c(C)c1`, with 3.66%; and `O=C(c1cc(COc2ccc(F)cc2F)on1)N1CCOCC1`, with 61.9% (active).
Then `CCCNC(=S)N1CCC(NC(=O)c2ccc(OC)cc2)CC1`, with 4.39%.
The value for `O=C(NCc1cccnc1)C(=O)Nc1nc(-c2ccccc2)cs1` was 38.2%.
On to `C[C@@H]1CN([C@H](C)CO)S(=O)(=O)c2ccc(C#C[C@@H](C)O)cc2O[C@H]1CN(C)CC1CC1`, for which the reporter increase is 2.12%.
The value for `C[C@@H]1CCCCO[C@H](CN(C)C(=O)CCC(F)(F)F)[C@H](C)CN([C@@H](C)CO)C(=O)c2cc(NC(=O)CCCCCC(=O)Nc3ccccc3N)ccc2O1` was 1.1%.
Then `C[C@H](CO)N1C[C@H](C)[C@H](CN(C)S(=O)(=O)c2cn(C)cn2)Oc2c(NC(=O)C3CCOCC3)cccc2C1=O`, with -1.13%; and `COc1ccc(NC(=O)N(C)C[C@@H]2Oc3c(NC(=O)C4CCOCC4)cccc3C(=O)N([C@H](C)CO)C[C@@H]2C)cc1`, with 1.63%.
The value for `CC(=O)c1c(C)[nH]c(C(=O)COC(=O)c2cccs2)c1C` was 48.6% (active); that for `O=C(Cc1ccccc1)Nc1ccc(C(=O)Nc2ccccc2C(=O)O)cc1` was -1.37%; that for `O=C(CN1CCN(c2ccccc2F)CC1)c1ccc2c(c1)OCO2` was 14.1%.
In the case of `C=C(C)CSc1nc(N)c2c3c(sc2n1)CCC3`, the reporter increase was 75.4% (active).
Then `C[C@H]1CN([C@@H](C)CO)C(=O)c2cc(-c3ccccc3F)cnc2O[C@@H]1CN(C)C(=O)C1CCCCC1`, with -0.372%; and `Fc1ccccc1COc1cccc2cccnc12`, with 45.7% (active).
In the case of `Cc1ccc(C(=O)Nc2ccc3c(c2)OCO3)cc1S(=O)(=O)N1CCCCC1`, the reporter increase is 57% (active).
As to `O=C(C[C@@H]1C[C@@H]2c3cc(NC(=O)C4CCC4)ccc3O[C@@H]2[C@@H](CO)O1)NCCN1CCCCC1`, the reporter increase is 1.69%.
Regarding `C[C@H]1CN([C@@H](C)CO)C(=O)c2cccc(NS(=O)(=O)c3ccc(F)cc3)c2O[C@@H]1CN(C)CC1CC1`, the reporter increase is -4.49%.
Then `O=C(OCc1nnc(-c2ccccc2)o1)c1cc(=O)[nH]c2ccccc12`, with -2.08%.
